# Results taken from the supplement of paper PMC8975748.
# Counter-ions that a name gives are not always drawn. ± gives the standard deviation of the averaged measurements.
# How the values were obtained:
# [1] = test system: Saccharomyces cerevisiae BY4741 SeMeCo community; assay: mean cell size (pixel area) (pixels); higher = larger cells; conditions: 10 µM; 24 h; SM minimal medium
# In short: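 In this assay, mean cell pixel area per well was obtained from automated confocal images of paraformaldehyde-fixed yeast analysed in Harmony. The cells were a Saccharomyces cerevisiae BY4741 community with four plasmids, each complementing one auxotrophy and carrying a fluorescent marker, grown for 24 h in SM medium with drug at a final 10 µM in 384-well plates. Values are averaged across 3 replicates. Same SeMeCo high-content imaging drug screen: Selleck FDA-approved drugs at 10 µM, 24 h in SM medium, 384-well plates, 3 replicates.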
# [2] = test system: Saccharomyces cerevisiae BY4741 SeMeCo community; assay: z-score of subpopulation abundance vs DMSO median, subpopulation auxotrophic for M; higher = larger share of this subpopulation than in DMSO controls; conditions: 10 µM; 24 h; SM minimal medium; subpopulation (auxotrophy): M
# In short: (§1)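 Cells of a Saccharomyces cerevisiae BY4741 community, carrying four plasmids that each restored one auxotrophy and encoded a distinct fluorescent protein, were pre-grown overnight to OD600 1.0 and diluted to 0.3. A 70 µl volume was added to 384-well plates acoustically predosed with library drugs (10 µM final) and grown 24 h in minimal SM medium. After paraformaldehyde fixation, automated confocal microscopy was used, with single-auxotroph fluorescent strains for thresholds and autofluorescence correction. The abundance of each subpopulation was scored as a z-score against the vehicle-well median.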
# [3] = test system: Saccharomyces cerevisiae BY4741 SeMeCo community; assay: z-score of subpopulation abundance vs DMSO median, subpopulation auxotrophic for L; higher = larger share of this subpopulation than in DMSO controls; conditions: 10 µM; 24 h; SM minimal medium; subpopulation (auxotrophy): L
# In short: as §1
# [4] = test system: Saccharomyces cerevisiae BY4741 SeMeCo community; assay: z-score of subpopulation abundance vs DMSO median, subpopulation auxotrophic for U; higher = larger share of this subpopulation than in DMSO controls; conditions: 10 µM; 24 h; SM minimal medium; subpopulation (auxotrophy): U
# In short: as §1
# [5] = test system: Saccharomyces cerevisiae BY4741 SeMeCo community; assay: z-score of subpopulation abundance vs DMSO median, subpopulation auxotrophic for H; higher = larger share of this subpopulation than in DMSO controls; conditions: 10 µM; 24 h; SM minimal medium; subpopulation (auxotrophy): H
# In short: as §1
# [6] = test system: Saccharomyces cerevisiae BY4741 SeMeCo community; assay: z-score of subpopulation abundance vs DMSO median, subpopulation auxotrophic for LM; higher = larger share of this subpopulation than in DMSO controls; conditions: 10 µM; 24 h; SM minimal medium; subpopulation (auxotrophy): LM
# In short: as §1
# [7] = test system: Saccharomyces cerevisiae BY4741 SeMeCo community; assay: z-score of subpopulation abundance vs DMSO median, subpopulation auxotrophic for HM; higher = larger share of this subpopulation than in DMSO controls; conditions: 10 µM; 24 h; SM minimal medium; subpopulation (auxotrophy): HM
# In short: as §1
# [8] = test system: Saccharomyces cerevisiae BY4741 SeMeCo community; assay: z-score of subpopulation abundance vs DMSO median, subpopulation auxotrophic for HU; higher = larger share of this subpopulation than in DMSO controls; conditions: 10 µM; 24 h; SM minimal medium; subpopulation (auxotrophy): HU
# In short: as §1
# [9] = test system: Saccharomyces cerevisiae BY4741 SeMeCo community; assay: z-score of subpopulation abundance vs DMSO median, subpopulation auxotrophic for UM; higher = larger share of this subpopulation than in DMSO controls; conditions: 10 µM; 24 h; SM minimal medium; subpopulation (auxotrophy): UM
# In short: as §1
# [10] = test system: Saccharomyces cerevisiae BY4741 SeMeCo community; assay: z-score of subpopulation abundance vs DMSO median, subpopulation auxotrophic for HL; higher = larger share of this subpopulation than in DMSO controls; conditions: 10 µM; 24 h; SM minimal medium; subpopulation (auxotrophy): HL
# In short: as §1
# [11] = test system: Saccharomyces cerevisiae BY4741 SeMeCo community; assay: z-score of subpopulation abundance vs DMSO median, subpopulation auxotrophic for HLU; higher = larger share of this subpopulation than in DMSO controls; conditions: 10 µM; 24 h; SM minimal medium; subpopulation (auxotrophy): HLU
# In short: as §1
# [12] = test system: Saccharomyces cerevisiae BY4741 SeMeCo community; assay: z-score of subpopulation abundance vs DMSO median, subpopulation auxotrophic for HLM; higher = larger share of this subpopulation than in DMSO controls; conditions: 10 µM; 24 h; SM minimal medium; subpopulation (auxotrophy): HLM
# In short: as §1
# [13] = test system: Saccharomyces cerevisiae BY4741 SeMeCo community; assay: z-score of subpopulation abundance vs DMSO median, subpopulation auxotrophic for HUM; higher = larger share of this subpopulation than in DMSO controls; conditions: 10 µM; 24 h; SM minimal medium; subpopulation (auxotrophy): HUM
# In short: as §1
# [14] = test system: Saccharomyces cerevisiae BY4741 SeMeCo community; assay: z-score of subpopulation abundance vs DMSO median, subpopulation auxotrophic for LUM; higher = larger share of this subpopulation than in DMSO controls; conditions: 10 µM; 24 h; SM minimal medium; subpopulation (auxotrophy): LUM
# In short: as §1
# [15] = test system: Saccharomyces cerevisiae BY4741 SeMeCo community; assay: z-score of subpopulation abundance vs DMSO median, subpopulation auxotrophic for HLUM; higher = larger share of this subpopulation than in DMSO controls; conditions: 10 µM; 24 h; SM minimal medium; subpopulation (auxotrophy): HLUM
# In short: as §1
# [16] = test system: Saccharomyces cerevisiae BY4741 SeMeCo community; assay: z-score of prototroph abundance vs DMSO median; higher = larger share of this subpopulation than in DMSO controls; conditions: 10 µM; 24 h; SM minimal medium; subpopulation (auxotrophy): Prototroph
# In short: as §1
# [17] = test system: Saccharomyces cerevisiae BY4741 SeMeCo community; assay: z-score of subpopulation abundance vs DMSO median, subpopulation auxotrophic for LU; higher = larger share of this subpopulation than in DMSO controls; conditions: 10 µM; 24 h; SM minimal medium; subpopulation (auxotrophy): LU
# In short: as §1
SMILES,mean cell size [1],z-score of subpopulation abundance [2],z-score of subpopulation abundance [3],z-score of subpopulation abundance [4],z-score of subpopulation abundance [5],z-score of subpopulation abundance [6],z-score of subpopulation abundance [7],z-score of subpopulation abundance [8],z-score of subpopulation abundance [9],z-score of subpopulation abundance [10],z-score of subpopulation abundance [11],z-score of subpopulation abundance [12],z-score of subpopulation abundance [13],z-score of subpopulation abundance [14],z-score of subpopulation abundance [15],z-score of prototroph abundance [16],z-score of subpopulation abundance [17]
CN(Cc1cnc2nc(N)nc(N)c2n1)c1ccc(C(=O)N[C@@H](CCC(=O)O)C(=O)O)cc1 [Methotrexate disodium],15.01 ± 0.07,-6.18,-0.58,-4.34,15.3,-1.46,1.68,-1.36,-5.52,10.8,0.91,14.3,-2.01,-1.74,19.8,,
"CO[C@H]1C[C@@H]2CC[C@@H](C)[C@@](O)(O2)C(=O)C(=O)N2CCCC[C@H]2C(=O)O[C@H]([C@H](C)C[C@@H]2CC[C@@H](OP(C)(C)=O)[C@H](OC)C2)CC(=O)[C@H](C)/C=C(\C)[C@@H](O)[C@@H](OC)C(=O)[C@H](C)C[C@H](C)/C=C/C=C/C=C/1C [Ridaforolimus (Deforolimus, MK-8669)]",14.2 ± 0.11,-1.24,,3.51,15.9,5.98,20.9,25.9,,,23.1,,29.1,11,21.4,-18.3,5.01
C/C=C\c1ccc(O)c(OC)c1 [Isoeugenol],12.02 ± 0.031,0.59,,0.4,-0.8,,0.2,,1.01,-0.5,0.2,-0.07,,0.33,0.03,,-0.07
C=C1CCN([C@H](C)[C@](O)(Cn2cncn2)c2ccc(F)cc2F)CC1 [Efinaconazole],11.3 ± 0.097,2.69,0.13,-0.68,,2.18,3.94,2.02,,11.6,3,10.7,7.05,7.49,20.3,-9.55,
Fc1ccc([C@@H]2CCNC[C@H]2COc2ccc3c(c2)OCO3)cc1 [Paroxetine mesylate],12.1 ± 0.27,-0.51,,0.96,-0.34,-0.87,-0.77,,0.67,-0.67,0,,-0.17,-0.39,-0.05,0.14,0.46
COc1ccnc(C[S+]([O-])c2nc3cc(OC(F)F)ccc3[nH]2)c1OC (stereo not given) [Pantoprazole],12.4 ± 0.15,0.27,,-0.43,1.49,0.04,-0.27,0.3,-0.26,0.9,1.13,,-0.2,-0.41,0.7,-0.32,0.17
Oc1c(Cl)cc(Cl)c2cccnc12 [Chloroxine],13.6 ± 0.85,3.4,-0.75,-1.29,,10.6,28.2,,1.02,21.7,33.8,45.7,19.8,17.1,32.5,-16.8,
CCn1cc(C(=O)O)c(=O)c2cc(F)c(N3CCNCC3)nc21 [Enoxacin Sesquihydrate],12.2 ± 0.23,0.76,,,-1.49,0,0.03,0.47,,-0.59,-0.17,,0.88,0.36,-0.27,-0.92,0.91
C#C[C@]1(O)CC[C@H]2[C@@H]3CCC4=Cc5oncc5C[C@]4(C)[C@H]3CC[C@@]21C [Danazol],12.2 ± 0.23,-0.89,,0.53,-0.48,0.04,,0.32,0.52,-0.13,-0.45,,0.74,0.22,-0.4,,0.13
Cc1ncc([N+](=O)[O-])n1CCO [Metronidazole],12.4 ± 0.12,0.32,,-0.5,,0.12,,-0.14,-0.62,-0.42,0.18,-0.7,,-0.37,0.08,0.23,-0.37
O=C(O)CCc1nc(-c2ccccc2)c(-c2ccccc2)o1 [Oxaprozin],13 ± 0.46,-1.37,-0.53,-1.97,,-1,-0.83,-1.46,-3.67,,-0.7,-0.64,-1.67,-1.68,-0.44,2.48,
CCc1c(C)[nH]c2c1C(=O)C(CN1CCOCC1)CC2 (stereo not given) [Molindone hydrochloride],12.2 ± 0.13,-0.61,0.73,-0.6,-0.43,-0.16,-0.54,-0.73,-0.67,0.22,0.45,-0.03,-0.76,-0.28,0.04,,
N=C(N)NC(=O)c1nc(Cl)c(N)nc1N [Amiloride HCl],12.59 ± 0.11,1.46,1.94,-1.58,0.83,3.94,1.25,-2.41,-1.89,1.51,-0.5,3.24,-1.69,,0.53,,
Cc1noc(NS(=O)(=O)c2ccc(N)cc2)c1C [Sulfisoxazole],12.4 ± 0.16,0.18,0.65,0.32,-0.4,0.69,0.12,0.32,1.17,0.35,0.89,1.44,1.21,1.7,1.03,-1.42,
